Assay results as given in PubChem BioAssay (EPA / NIEHS).
Calls of active or inactive are those of the source. Rule for the calls: active = hit-call score of the fitted dose curve at least 0.9, where 1 is the maximum; inactive = score below 0.9.

How the values were obtained:
[1] = target: Bile acid receptor (Homo sapiens) (UniProt Q96RI1); test: ATG_IR1_CIS: Attagene CIS-FACTORIAL HepG2 Assay for human Nuclear Receptor Subfamily 1 Group H Member 4 (NR1H4), IR1 submotif (AID 2282946); conditions: IR1 reporter transcription, actives raise or lower the signal
In short: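 Readout: reporter transcript levels by RT-PCR with fluorescent capillary electrophoresis, from HepG2 cells transiently transfected with multiplexed cis-regulated reporters and dosed 24 h. Gain- or loss-of-signal fitted versus DMSO negative control.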

[2] = ATG_ISRE_CIS: Attagene CIS-FACTORIAL HepG2 Assay for human Interferon Regulatory Factor 1 (IRF1) binding to an Interferon-Stimulated Response Element (ISRE) (AID 2282948); conditions: HepG2 ISRE cis-reporter (Attagene), mRNA transcription readout; actives raise or lower the signal
In short: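 Read-out: fluorescent RT-PCR products resolved by capillary electrophoresis, reporting endogenous transcription factor activity via ISRE-driven reporter mRNA in transfected HepG2 cells dosed for 24 h; gain or loss fitted relative to DMSO.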

[3] = ATG_M_32_CIS: Attagene CIS-FACTORIAL HepG2 Assay for M32 Transcription Factor (Internal Marker) (AID 2282949); conditions: HepG2 Attagene cis-factorial M32 reporter, mRNA; actives raise or lower the signal;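 note: background control marker of the multiplexed CIS panel rather than a real target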
In short: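 Transient MRTU transfection of HepG2; 24 h compound treatment; TriZol RNA, oligo(dT) RT, reporter PCR, 6-FAM primer extension, HpaI cut, CE. Gain/loss of signal vs DMSO.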

[4] = ATG_M_06_CIS: Attagene CIS-FACTORIAL HepG2 Assay for M06 Transcription Factor (Internal Marker) (AID 2282950); conditions: HepG2 Attagene CIS-FACTORIAL M06 internal marker reporter; actives raise or lower the signal
In short: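 Terse: HepG2, transient MRTU transfection (FuGene 6), 24 h dosing; total RNA, oligo(dT) RT, PCR, FAM label, HpaI cut, capillary electrophoresis; bidirectional fit vs DMSO baseline; background-control endpoint.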

[5] = target: Hypoxia-inducible factor 1-alpha (Homo sapiens) (UniProt Q16665); test: ATG_HIF1a_CIS: Attagene CIS-FACTORIAL HepG2 Assay for human Hypoxia Inducible Factor 1 (HIF1A) (AID 2282951); conditions: HepG2 Attagene cis-factorial HIF1a reporter transcription; actives raise or lower the signal
In short: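 After 24 h chemical exposure of reporter-transfected HepG2 cells, reporter cDNA was PCR-amplified, labelled by 6-FAM primer extension (2 min 95 C, 20 s 68 C, 10 min 72 C), HpaI-cut (2 h, 37 C) and analysed by CE.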

[6] = target: Hepatocyte nuclear factor 6 (Homo sapiens) (UniProt Q9UBC0); test: ATG_HNF6_CIS: Attagene CIS-FACTORIAL HepG2 Assay for human Hepatocyte Nuclear Factor 6 (HNF6) (AID 2282952); conditions: HepG2 Attagene cis-factorial HNF6 reporter transcription; actives raise or lower the signal
In short: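 Twenty-four-hour chemical treatment of reporter-transfected HepG2 cells precedes RNA isolation, DNase-treated reverse transcription and PCR of reporter sequences. Labelled fragments are sized by capillary electrophoresis and fitted bidirectionally versus DMSO.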

[7] = ATG_MRE_CIS: Attagene CIS-FACTORIAL HepG2 Assay for human Metal Responsive Element (MRE) (AID 2282954); conditions: HepG2 MRE cis-reporter transcription, Attagene multiplex; actives raise or lower the signal
In short: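 Readout: capillary electrophoresis of 6-FAM-labelled, HpaI-digested RT-PCR reporter products. System: HepG2 cells carrying transient multiplexed cis reporters, dosed 24 h. Analysis: bidirectional fit, DMSO baseline.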

[8] = target: Paired box protein Pax-6 (Homo sapiens) (UniProt P26367); test: ATG_Pax6_CIS: Attagene CIS-FACTORIAL HepG2 Assay for human Paired Box 6 (PAX6) (AID 2282956); conditions: HepG2 CIS-FACTORIAL PAX6 reporter transcription, RNA readout; actives raise or lower the signal
In short: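 Readout: reporter transcript fluorescence after RT-PCR and capillary electrophoresis. Cells: HepG2, transiently transfected with cis-regulated MRTUs. Exposure 24 h. Gain or loss of signal fitted bidirectionally relative to DMSO.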

[9] = ATG_PXRE_CIS: Attagene CIS-FACTORIAL HepG2 Assay for human Pregnane X Receptor Element (PXRE) (AID 2282957); conditions: HepG2 Attagene CIS-FACTORIAL PXRE reporter, mRNA; actives raise or lower the signal
In short: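 Bidirectional activity, baselined to DMSO, derived from reporter mRNA fluorescence (RT-PCR plus capillary electrophoresis) in HepG2 cells bearing cis-promoter reporter units, 24 h exposure.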

[10] = ATG_PPRE_CIS: Attagene CIS-FACTORIAL HepG2 Assay for human Peroxisome Proliferator-activated Response Element (PPRE) (AID 2282958); conditions: HepG2 PPRE cis-element reporter, Attagene transcription factor profiling; actives raise or lower the signal
In short: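 PPRE activity in HepG2: transient cis-reporter transfection, 24 h compound incubation, reporter mRNA by RT-PCR and CE fluorescence; gain/loss fitted against DMSO.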

[11] = ATG_RORE_CIS: Attagene CIS-FACTORIAL HepG2 Assay for human RAR-related Orphan Receptor Element (RORE) (AID 2282959); conditions: HepG2 Attagene cis-factorial RORE reporter, mRNA; actives raise or lower the signal
In short: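 A 24-hour exposure of transfected HepG2 hepatoma cells precedes RNA isolation and reporter RT-PCR. Labeled products are digested with HpaI and resolved by capillary electrophoresis, with gain or loss of signal scored relative to DMSO.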

[12] = ATG_Sox_CIS: Attagene CIS-FACTORIAL HepG2 Assay for human SRY-box transcription factor (SOX) (AID 2282960); conditions: HepG2 Attagene cis-factorial SOX reporter, mRNA; actives raise or lower the signal
In short: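 HepG2, cis reporter units, 24 h exposure. Reporter mRNA: RT-PCR → FAM labelling → HpaI → CE fluorescence. Bidirectional fit vs DMSO.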

[13] = target: Transcription factor Sp1 (Homo sapiens) (UniProt P08047); test: ATG_Sp1_CIS: Attagene CIS-FACTORIAL HepG2 Assay for human Specificity Protein 1 (Sp1) (AID 2282961); conditions: HepG2 Sp1 cis-reporter transcription, actives raise or lower the signal
In short: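 Liver-derived HepG2 cells, cis-element reporter library, 24 h treatment; RNA isolated, cDNA amplified with reporter-specific primers, FAM-labeled fragments sized on capillary analyzer. DMSO baseline, bidirectional curve fit.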

[14] = ATG_SREBP_CIS: Attagene CIS-FACTORIAL HepG2 Assay for human Sterol Regulatory Element Binding (SREBP) (AID 2282962); conditions: HepG2 Attagene cis-factorial SREBP reporter, mRNA; actives raise or lower the signal
In short: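 Readout: fluorescent reporter-transcript peaks resolved by capillary electrophoresis after RT-PCR. Cells were human HepG2 carrying transfected cis-promoter reporter constructs, dosed for 24 h. Gain or loss of signal was fitted against DMSO controls.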

[15] = target: Signal transducer and activator of transcription 3 (Homo sapiens) (UniProt P40763); test: ATG_STAT3_CIS: Attagene CIS-FACTORIAL HepG2 Assay for human Signal Transducer and Activator of Transcription 3 (STAT3) (AID 2282963); conditions: HepG2, Attagene cis-factorial STAT3 reporter transcription; actives raise or lower the signal
In short: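 Uses human liver HepG2 transiently carrying cis-regulated reporter transcription units. Following 24 h dosing, reporter mRNA induction was detected by RT-PCR and capillary electrophoresis, analysed bidirectionally versus DMSO.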

[16] = ATG_TA_CIS: Attagene CIS-FACTORIAL HepG2 Assay for human TA Basal Promoter (AID 2282964); conditions: HepG2 Attagene CIS-factorial TA basal promoter reporter; actives raise or lower the signal
In short: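 Transfected HepG2, 24 h compound exposure; RNA → RT-PCR → FAM primer extension → HpaI cut → CE fluorescence. Gain/loss-of-signal fitted against DMSO negative control. Background-control readout.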

[17] = ATG_TCF_b_cat_CIS: Attagene CIS-FACTORIAL HepG2 Assay for human T-Cell-Factor with beta-catenin (TCF/b-cat) (AID 2282965); conditions: HepG2 TCF/beta-catenin cis-reporter transcription, actives raise or lower the signal
In short: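 In this cis-format system, transfected HepG2 cells report endogenous transcription factor activity. Readout after 24 h exposure is reporter transcript abundance from RT-PCR and capillary electrophoresis, analysed for gain or loss of signal versus DMSO.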

[18] = target: Heat shock factor protein 1 (Homo sapiens) (UniProt Q00613); test: ATG_HSE_CIS: Attagene CIS-FACTORIAL HepG2 Assay for human Heat Shock Transcription Factor 1 (HSE) (AID 2282953); conditions: HepG2 HSE cis-reporter, Attagene RNA transcription; actives raise or lower the signal
In short: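 Read-out: fluorescence of reporter-specific RT-PCR fragments separated by capillary electrophoresis. HepG2 carrying transfected cis-element reporter units; 24 h dosing; activity fitted in both directions relative to DMSO baseline.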

[19] = ATG_PBREM_CIS: Attagene CIS-FACTORIAL HepG2 Assay for human Phenobarbital-responsive Enhancer Module (PBREM) (AID 2282955); conditions: HepG2 PBREM cis-reporter, Attagene multiplexed transcription; actives raise or lower the signal
In short: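 Measures endogenous factor action on a phenobarbital-responsive enhancer module. HepG2 transiently carrying cis reporters, 24 h treatment, mRNA read-out by RT-PCR plus capillary electrophoresis.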

[20] = ATG_GRE_CIS: Attagene CIS-FACTORIAL HepG2 Assay for human Glucocorticoid Response Elements (GRE) (AID 2282947); conditions: HepG2 GRE cis-reporter, Attagene multiplex mRNA; actives raise or lower the signal
In short: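 HepG2, transient cis-reporter transfection, 24 h. Reporter mRNA: RT-PCR then CE, fluorescence. Fit both directions vs DMSO.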

Measured: AC50

Chain of Paired box protein Pax-6 (Homo sapiens) (P26367 whole entry, looked up): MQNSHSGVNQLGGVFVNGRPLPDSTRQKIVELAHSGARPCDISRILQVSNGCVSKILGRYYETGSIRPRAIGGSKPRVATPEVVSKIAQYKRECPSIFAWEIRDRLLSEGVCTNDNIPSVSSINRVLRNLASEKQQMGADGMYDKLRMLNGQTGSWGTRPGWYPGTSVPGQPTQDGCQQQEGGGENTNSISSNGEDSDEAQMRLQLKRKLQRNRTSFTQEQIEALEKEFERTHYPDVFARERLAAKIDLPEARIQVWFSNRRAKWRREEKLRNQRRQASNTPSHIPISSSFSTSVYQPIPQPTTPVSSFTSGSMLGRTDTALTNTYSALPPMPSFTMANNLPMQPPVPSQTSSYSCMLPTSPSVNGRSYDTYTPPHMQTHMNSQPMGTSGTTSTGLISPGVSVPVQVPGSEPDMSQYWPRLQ
Chain of Signal transducer and activator of transcription 3 (Homo sapiens) (P40763 whole entry, looked up): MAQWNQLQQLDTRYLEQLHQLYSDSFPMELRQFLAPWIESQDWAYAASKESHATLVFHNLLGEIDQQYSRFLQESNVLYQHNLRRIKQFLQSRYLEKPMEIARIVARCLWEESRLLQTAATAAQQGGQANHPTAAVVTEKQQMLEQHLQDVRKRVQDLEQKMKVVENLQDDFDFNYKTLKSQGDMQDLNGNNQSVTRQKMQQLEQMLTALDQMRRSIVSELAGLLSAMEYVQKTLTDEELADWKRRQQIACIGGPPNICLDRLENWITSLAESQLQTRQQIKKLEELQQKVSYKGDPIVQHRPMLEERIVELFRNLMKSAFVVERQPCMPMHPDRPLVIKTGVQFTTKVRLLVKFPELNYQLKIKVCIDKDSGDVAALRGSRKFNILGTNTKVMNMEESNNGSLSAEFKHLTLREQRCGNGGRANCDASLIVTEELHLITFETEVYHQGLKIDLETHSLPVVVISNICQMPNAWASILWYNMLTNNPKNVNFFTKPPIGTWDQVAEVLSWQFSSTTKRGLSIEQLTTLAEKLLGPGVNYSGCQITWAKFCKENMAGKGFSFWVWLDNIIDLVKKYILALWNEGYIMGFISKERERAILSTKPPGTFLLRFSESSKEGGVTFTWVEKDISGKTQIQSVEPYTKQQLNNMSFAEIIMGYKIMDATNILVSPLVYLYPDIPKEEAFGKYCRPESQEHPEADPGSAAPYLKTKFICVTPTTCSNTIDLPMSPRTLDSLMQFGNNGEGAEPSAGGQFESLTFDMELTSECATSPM
Chain of Bile acid receptor (Homo sapiens) (Q96RI1 whole entry, looked up): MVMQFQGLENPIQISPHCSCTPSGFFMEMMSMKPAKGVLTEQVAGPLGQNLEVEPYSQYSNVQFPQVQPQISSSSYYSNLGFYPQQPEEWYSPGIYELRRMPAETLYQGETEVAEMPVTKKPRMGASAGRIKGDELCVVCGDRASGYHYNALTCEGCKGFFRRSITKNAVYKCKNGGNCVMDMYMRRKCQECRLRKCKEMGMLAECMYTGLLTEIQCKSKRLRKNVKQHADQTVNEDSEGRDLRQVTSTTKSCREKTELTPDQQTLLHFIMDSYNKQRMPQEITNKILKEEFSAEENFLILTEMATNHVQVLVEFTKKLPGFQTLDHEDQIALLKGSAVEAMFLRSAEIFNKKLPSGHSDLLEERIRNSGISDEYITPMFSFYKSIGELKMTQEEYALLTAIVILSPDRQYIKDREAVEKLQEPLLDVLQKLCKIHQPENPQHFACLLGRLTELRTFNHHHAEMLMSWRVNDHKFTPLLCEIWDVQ
Chain of Transcription factor Sp1 (Homo sapiens) (P08047 whole entry, looked up, the tested form may be a part): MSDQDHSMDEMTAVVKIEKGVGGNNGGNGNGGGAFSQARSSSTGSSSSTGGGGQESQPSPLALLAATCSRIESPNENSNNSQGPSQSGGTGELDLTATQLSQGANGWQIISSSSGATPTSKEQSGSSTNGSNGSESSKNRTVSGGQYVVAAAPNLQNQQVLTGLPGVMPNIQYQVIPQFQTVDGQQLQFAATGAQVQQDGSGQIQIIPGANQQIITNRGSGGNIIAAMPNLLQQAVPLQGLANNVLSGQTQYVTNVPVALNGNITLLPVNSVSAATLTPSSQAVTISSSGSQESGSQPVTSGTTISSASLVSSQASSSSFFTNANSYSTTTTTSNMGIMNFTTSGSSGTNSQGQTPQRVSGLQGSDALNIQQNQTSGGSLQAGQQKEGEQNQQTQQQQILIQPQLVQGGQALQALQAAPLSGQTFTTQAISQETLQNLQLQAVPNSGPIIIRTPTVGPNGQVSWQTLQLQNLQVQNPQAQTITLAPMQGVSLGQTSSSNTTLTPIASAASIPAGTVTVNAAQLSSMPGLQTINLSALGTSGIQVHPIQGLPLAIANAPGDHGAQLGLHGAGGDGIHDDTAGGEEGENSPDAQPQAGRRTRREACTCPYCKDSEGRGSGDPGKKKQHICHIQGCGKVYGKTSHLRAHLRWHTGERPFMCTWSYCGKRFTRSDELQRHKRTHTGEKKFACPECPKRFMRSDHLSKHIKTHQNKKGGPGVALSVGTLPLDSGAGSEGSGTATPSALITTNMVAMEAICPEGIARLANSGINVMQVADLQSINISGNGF
Chain of Heat shock factor protein 1 (Homo sapiens) (Q00613 whole entry, looked up, the tested form may be a part): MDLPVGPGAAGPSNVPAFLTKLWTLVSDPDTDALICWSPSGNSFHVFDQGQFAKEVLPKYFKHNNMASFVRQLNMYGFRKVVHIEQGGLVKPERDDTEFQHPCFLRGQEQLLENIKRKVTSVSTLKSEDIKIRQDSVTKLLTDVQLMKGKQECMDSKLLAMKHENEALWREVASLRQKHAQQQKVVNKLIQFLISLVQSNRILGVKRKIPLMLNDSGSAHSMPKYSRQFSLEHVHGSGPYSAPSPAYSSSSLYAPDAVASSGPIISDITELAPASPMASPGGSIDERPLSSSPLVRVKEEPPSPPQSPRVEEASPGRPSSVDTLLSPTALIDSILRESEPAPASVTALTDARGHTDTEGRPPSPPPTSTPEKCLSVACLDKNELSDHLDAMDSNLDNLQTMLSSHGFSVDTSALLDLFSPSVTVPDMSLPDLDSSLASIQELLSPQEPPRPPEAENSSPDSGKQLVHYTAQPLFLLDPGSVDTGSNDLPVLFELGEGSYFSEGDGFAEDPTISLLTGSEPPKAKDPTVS
Chain of Hepatocyte nuclear factor 6 (Homo sapiens) (Q9UBC0 whole entry, looked up, the tested form may be a part): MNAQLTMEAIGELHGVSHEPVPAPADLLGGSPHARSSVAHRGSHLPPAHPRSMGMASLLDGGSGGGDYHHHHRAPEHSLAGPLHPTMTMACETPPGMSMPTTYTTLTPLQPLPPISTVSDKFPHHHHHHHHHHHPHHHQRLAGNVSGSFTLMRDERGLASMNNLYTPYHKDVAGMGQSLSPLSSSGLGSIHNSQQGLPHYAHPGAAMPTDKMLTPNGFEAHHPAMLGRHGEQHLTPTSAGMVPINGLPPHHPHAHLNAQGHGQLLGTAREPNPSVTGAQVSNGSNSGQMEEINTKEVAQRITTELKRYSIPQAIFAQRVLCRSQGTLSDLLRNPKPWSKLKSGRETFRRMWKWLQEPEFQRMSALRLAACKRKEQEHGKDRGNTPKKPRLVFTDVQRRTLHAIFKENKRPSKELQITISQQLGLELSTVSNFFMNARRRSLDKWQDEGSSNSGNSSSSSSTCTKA
Chain of Hypoxia-inducible factor 1-alpha (Homo sapiens) (Q16665 whole entry, looked up): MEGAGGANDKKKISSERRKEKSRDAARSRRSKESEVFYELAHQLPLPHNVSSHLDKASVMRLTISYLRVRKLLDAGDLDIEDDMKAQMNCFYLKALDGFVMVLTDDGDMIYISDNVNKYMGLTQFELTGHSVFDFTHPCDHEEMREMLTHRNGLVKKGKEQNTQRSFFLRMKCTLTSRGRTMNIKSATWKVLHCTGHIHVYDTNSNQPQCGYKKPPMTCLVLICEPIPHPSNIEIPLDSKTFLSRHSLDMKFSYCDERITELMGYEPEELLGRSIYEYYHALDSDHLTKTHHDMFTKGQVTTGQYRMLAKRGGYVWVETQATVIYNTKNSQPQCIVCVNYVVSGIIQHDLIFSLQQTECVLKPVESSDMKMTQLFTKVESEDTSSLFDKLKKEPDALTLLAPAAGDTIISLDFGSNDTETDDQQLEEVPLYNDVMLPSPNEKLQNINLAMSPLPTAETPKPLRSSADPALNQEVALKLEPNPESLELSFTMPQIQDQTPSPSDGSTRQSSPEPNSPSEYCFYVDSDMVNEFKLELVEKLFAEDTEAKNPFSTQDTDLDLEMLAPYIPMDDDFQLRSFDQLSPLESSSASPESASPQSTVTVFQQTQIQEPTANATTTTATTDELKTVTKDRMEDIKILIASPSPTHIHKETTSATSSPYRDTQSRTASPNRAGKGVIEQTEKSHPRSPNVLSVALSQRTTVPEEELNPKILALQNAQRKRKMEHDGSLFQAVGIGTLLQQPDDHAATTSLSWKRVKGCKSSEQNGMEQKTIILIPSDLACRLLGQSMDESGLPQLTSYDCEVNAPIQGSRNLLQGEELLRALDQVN

CCOc1ccc(NC(=O)CC(C)O)cc1 (stereo not given)
not listed: [18] | [19] | [20]
inactive: all other assays above

C=C(C)C(=O)OCCOC1CC2CC1C1C=CCC21 (stereo not given)
not listed: [7] | [20]
inactive: all other assays above

[O-]n1ccccc1=S.[O-]n1ccccc1=S.[Zn+2]
active: [2] 1.07 µM | [18] 0.937 µM | [7] 0.923 µM
not listed: [1] | [11] | [17]
inactive: all other assays above

C[Si]1(C)O[Si](C)(C)O[Si](C)(C)O1
active: [9] 32.5 µM
not listed: [2] | [10] | [11] | [19] | [20]
inactive: all other assays above

Nc1ccc2c(O)cc(S(=O)(=O)O)cc2c1
not listed: [1]
inactive: all other assays above

CCc1ccc(O)cc1
active: [9] 32.3 µM
not listed: [1]
inactive: all other assays above

Cc1cccc(Nc2ccccc2)c1
active: [1] 42.5 µM | [18] 162 µM | [7] 135 µM | [8] 120 µM | [9] 26.6 µM | [13] 127 µM | [14] 100 µM
not listed: [2] | [5] | [11] | [20]
inactive: all other assays above

CN1CCOCC1
active: [3] 100 µM
not listed: [1]
inactive: all other assays above

Oc1ccc2cc(SSc3ccc4cc(O)ccc4c3)ccc2c1
active: [5] 30.6 µM | [7] 34.8 µM | [8] 27.1 µM | [9] 6.48 µM | [10] 160 µM | [11] 33.5 µM | [13] 75.2 µM | [14] 8.33 µM | [16] 26.6 µM
inactive: [1] | [3] | [4] | [6] | [19] | [12] | [15] | [17]

CCCOC(=O)c1c(Cl)c(Cl)c(Cl)c(Cl)c1C(=O)OCCC
active: [2] 62.1 µM | [7] 162 µM | [9] 1.64 µM | [13] 67.1 µM | [14] 100 µM
not listed: [1] | [11] | [17]
inactive: all other assays above

CCOC(=O)C1OC1c1ccccc1 (stereo not given)
active: [2] 33.5 µM | [10] 21.6 µM
not listed: [1] | [15] | [17]
inactive: all other assays above

OCc1cccc(Oc2ccccc2)c1
active: [9] 27.4 µM
not listed: [2] | [6] | [7] | [17] | [20]
inactive: all other assays above

O=C(O)c1cc(C(=O)O)cc([N+](=O)[O-])c1
not listed: [1] | [10]
inactive: all other assays above

CCOC(=O)[C@@H](C)Oc1ccc(Oc2nc3ccc(Cl)cc3o2)cc1
active: [10] 100 µM
not listed: [1] | [11] | [15]
inactive: all other assays above

CC(C=O)Cc1ccc(C(C)(C)C)cc1 (stereo not given)
active: [9] 27.6 µM
not listed: [1]
inactive: all other assays above
